Screens (PubChem BioAssay)
Sampled rows, rich in hits. Any-hit rate of the full collection: about 3.2%.
PHOSPHO1 inh – blocks human PHOSPHO1 phosphatase activity; Q8TCT1; recombinant PHOSPHO1, absorbance phosphatase assay; inhibition, % at 13.3 µM; actives 1.1% (n = 290,000); AID 1565; in the data active = inhibition above about 60%
Target sequence (Q8TCT1 whole entry, looked up): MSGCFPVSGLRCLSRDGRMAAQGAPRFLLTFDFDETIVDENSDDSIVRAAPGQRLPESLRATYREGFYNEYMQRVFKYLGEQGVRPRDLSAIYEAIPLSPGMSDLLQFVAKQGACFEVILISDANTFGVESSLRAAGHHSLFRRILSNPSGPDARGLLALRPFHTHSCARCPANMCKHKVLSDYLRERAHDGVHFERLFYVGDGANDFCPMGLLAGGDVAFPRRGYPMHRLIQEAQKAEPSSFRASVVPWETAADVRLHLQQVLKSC
CHT allo act – allosterically activates the human high affinity choline transporter; Q9GZV3; CHT-expressing cells, membrane potential dye, choline EC20; stronger effect = higher value; LV-AA mutant CHT in HEK293 cells; B-score at 10 µM; actives 0.49% (n = 310,000); AID 488977;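 active = initial fluorescence not abnormally high and integrated response B-score, plate-corrected, over 3 SD above library mean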
TMEM16A act – mouse TMEM16A channel activation, primary screen; actives 0.3% (n = 340,000); HEK293 TMEM16A/YFP-H148Q/I152L, iodide quench fluorescence; stronger effect = lower value; B-score at 10 µM;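 active = fluorescence-ratio B-score plate-corrected deviation score at least 3 library SD below zero, with starting fluorescence score within 5 deviations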;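 note: channel opened by trigger with iodide after compound preincubation; score built on the fluorescence ratio of max minus min over baseline; more negative score means more quench and so TMEM16A activation or potentiation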
CHT block – human CHT choline transport inhibition; actives 0.86% (n = 310,000); CHT-expressing cells, membrane potential dye, choline response; stronger effect = lower value; B-score at 10 µM;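 active = B-score over 3 SD under the library average, and starting fluorescence ratio not unusually high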;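 note: choline stimulus applied at its EC90 after an EC20 pre-addition; B-score computed on integrated fluorescence ratio after choline addition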
HDAC3 inhib – blocks human histone deacetylase 3; O15379; recombinant HDAC3, fluorogenic peptide/trypsin coupled, fluorescence; inhibition, % at 8.3 µM; actives 0.15% (n = 320,000); AID 2718; in the data active = inhibition above about 26%, passing the limit was not always enough
Target sequence (O15379 whole entry, looked up): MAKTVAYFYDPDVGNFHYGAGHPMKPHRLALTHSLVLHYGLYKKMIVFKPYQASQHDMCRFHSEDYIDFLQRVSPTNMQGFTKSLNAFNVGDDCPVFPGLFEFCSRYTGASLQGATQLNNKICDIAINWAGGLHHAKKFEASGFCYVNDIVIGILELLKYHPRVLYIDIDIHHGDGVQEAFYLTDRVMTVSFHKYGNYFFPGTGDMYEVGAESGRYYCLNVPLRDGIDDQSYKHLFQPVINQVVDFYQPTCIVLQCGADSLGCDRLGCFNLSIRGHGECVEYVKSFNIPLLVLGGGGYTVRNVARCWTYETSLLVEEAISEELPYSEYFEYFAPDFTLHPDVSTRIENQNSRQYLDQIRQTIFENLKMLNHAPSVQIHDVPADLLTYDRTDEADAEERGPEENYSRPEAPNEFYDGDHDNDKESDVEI
TMEM16A inh – mouse TMEM16A channel inhibition, primary screen; HEK293 TMEM16A/YFP iodide influx fluorescence, ionomycin; actives 1.2% (n = 310,000); Q8BHY3; normalized B-score (activity score, 25-100; higher = stronger inhibition) at 10 µM; AID 588511;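 active = ratio plate-corrected score three or more library SD toward inhibition, starting fluorescence score within five deviations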;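 note: score derived from kinetic fluorescence span divided by baseline fluorescence per well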
CHT inh conf – human CHT inhibition, confirmatory screen; actives 70% (n = 2,400); CHT-expressing cells, choline membrane potential dye; LV-to-AA substituted CHT, HEK293 cells; AID 493221; shares compounds with CHT block; CHT activity remaining % of control (stronger effect = lower value), % at 10 µM;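 active = choline transporter activity left, mean of duplicates at 10 µM, below buffer-only control mean minus 3 SD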;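 note: depolarization triggered by choline at its EC90 following an EC20 pre-addition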
HEK293 CHT ctr – activity in parental HEK293 cells lacking CHT | actives 4% (n = 2,400) | shares compounds with CHT block | membrane potential ratio readout (active if shifted either direction beyond buffer ±3SD; no single direction) at 10 µM | membrane potential dye, choline response; active = decrease or increase beyond buffer ±3SD;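 note: parental cells lack the transporter so any hit is non-specific; ratio is peak minus trough fluorescence over baseline after EC90 choline challenge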
Of the large screens only hits and unclear results are named; the others gave an inactive call (follow-up assays come after a bar, where shown).

CCc1ccc2c(c1)C1(NN=C(c3ccc(C)cc3)S1)C(=O)N2 (centres undefined)	CHT block -5.87 | CHT inh conf 66.8% | HEK293 CHT ctr inactive
O=C(CC(c1ccccc1)c1ccccc1)Nc1ccncc1	CHT block -5.89 | CHT inh conf 56.2% | HEK293 CHT ctr inactive
CC(C)(C)S(=O)(=O)/C(C#N)=N/Nc1ccc(C#N)cc1	none | CHT inh conf 55% | HEK293 CHT ctr inactive
Fc1cccc(-c2cc3nc4c(c(N5CCC6(CC5)OCCO6)n3n2)CCCC4)c1	CHT block -7.8 (no result: HDAC3 inhib) | CHT inh conf inactive | HEK293 CHT ctr inactive
Fc1ccccc1Cc1noc(CN2CCN(c3ccc(Cl)cn3)CC2)n1	none
CC1CCCCC1NC(=O)CCn1ccc2cc(S(=O)(=O)N3CCCC3)ccc21 (centres undefined)	CHT block -6.2 | CHT inh conf 41% | HEK293 CHT ctr inactive
COc1ccc(C(=O)CSc2nnc(-c3ccco3)n2C)cc1	CHT block -5.4 | CHT inh conf inactive | HEK293 CHT ctr inactive
COc1cc(C(=O)Nc2ccc(S(=O)(=O)Nc3cc(C)nc(C)n3)cc2)cc(OC)c1OC	none
COc1ccc(OC(C)C(=O)NCCC2=CCCCC2)cc1 (centres undefined)	CHT block -5.1 | CHT inh conf inactive | HEK293 CHT ctr inactive
Cc1sc2ncnc(NCc3ccco3)c2c1C	CHT block -5.4 | CHT inh conf 65% | HEK293 CHT ctr inactive
CC1(C)CC2CC(C)(CN2C(=O)CCCN2C(=O)c3ccccc3C2=O)C1 (centres undefined)	CHT block -6.8 | CHT inh conf 48% | HEK293 CHT ctr inactive
CCn1c(SCC(=O)c2ccc(O)c(O)c2)nnc1-c1ccccc1	none
O=C(CSc1nc2ccccc2c(=O)n1C1CC1)NCc1ccccc1	CHT block -5.1 | CHT inh conf 67% | HEK293 CHT ctr inactive
CCOC(=O)c1cc(CC)sc1NC(=O)COc1ccc2c(C)cc(=O)oc2c1	CHT block -7.3 | CHT inh conf inactive | HEK293 CHT ctr inactive
COc1ccc(-c2csc(NC(=O)CN3C(=O)C4CCCCC4C3=O)n2)cc1OC (centres undefined)	none
CC(C)C(=O)Nc1cccc(NC(=O)c2ccc(Cl)cc2Cl)c1	CHT block -9.4 | CHT inh conf 43% | HEK293 CHT ctr inactive
CC(NC(=O)/C=C/c1ccccc1)c1ccccc1 (centres undefined)	CHT block -5.4 | CHT inh conf inactive | HEK293 CHT ctr inactive
CCOc1ccc(N2C(=O)C(CC(=O)Nc3ccc(F)cc3)N(Cc3ccccn3)C2=S)cc1 (centres undefined)	none
COc1cc2ncnc(NCc3cccc(Cl)c3)c2cc1OC	none
CCOCCCNC(=O)c1ccc(N(C)S(=O)(=O)c2ccc(OC)cc2)cc1	none
S=C(NCc1ccccn1)Nc1ccc(Br)cc1Cl	CHT block -6.4 | CHT inh conf 38% | HEK293 CHT ctr inactive
Oc1ccc(C2CNCc3sccc32)cc1O (centres undefined)	none (no result: PHOSPHO1 inh)
O=C(Nc1c(C(=O)N2CCC(N3CCCCC3)CC2)oc2ccccc12)c1ccc(F)cc1	CHT block -13.1 | CHT inh conf 0.9% | HEK293 CHT ctr inactive
CC1CCC(NC(=O)c2ccc(CS(=O)(=O)Cc3ccccc3F)o2)CC1 (centres undefined)	CHT block -5.4 | CHT inh conf 41% | HEK293 CHT ctr inactive
COc1ccc(C(=O)Nc2ccc(OCC(F)(F)C(F)F)c(C(F)(F)F)c2)cc1OC	HDAC3 inhib inconclusive
Cn1c(/C=C/N(Cc2ccccc2)c2ccccc2)c([N+](=O)[O-])c(=O)n(C)c1=O	CHT block -8.4 | CHT inh conf 49% | HEK293 CHT ctr inactive
CCNc1ccc2noc3c2c1C(=O)c1ccccc1-3	none
CC(=O)Nc1cc(C(F)(F)F)ccc1Oc1cccc(Br)c1	none
COc1ccc(OCC(=O)NC(=S)Nc2ccccc2F)cc1	CHT block -5.2 | CHT inh conf 59% | HEK293 CHT ctr inactive
Oc1ccc(Oc2ncc(Cl)cc2Cl)cc1	CHT block -5.4 | CHT inh conf 59.2% | HEK293 CHT ctr inactive
CC(C)(C)c1cc[n+](-c2nc([O-])sc2C=O)cc1	none
COc1ccc(N2CCCn3c2nc2c3c(=O)n(Cc3ccccc3)c(=O)n2C)c(OC)c1	none
O=[N+]([O-])c1cc(Br)c(O)c(/C=N/Nc2nnnn2-c2cccc3ccccc23)c1	CHT block -9.2, TMEM16A inh 100 | CHT inh conf 33% | HEK293 CHT ctr inactive
CCOc1ccccc1/C=C/C(=O)NCC(=O)N1CCC(N(C)C2CCCCC2C)CC1 (centres undefined)	CHT block -5.47 | CHT inh conf 11.4% | HEK293 CHT ctr inactive
CC(C(=O)N1CCOCCOCCOCC1)N1C(=O)c2ccccc2C1=O (centres undefined)	none
O=C1CSc2ccc(C(=O)N3CCN(c4ccccn4)CC3)cc2N1	none
O=S(=O)(NCC(c1cccnc1)N1CCN(Cc2ccccc2)CC1)c1ccc(F)cc1 (centres undefined)	none
CNc1ccc(/C=C/C(=O)c2cccc3ccccc23)cc1[N+](=O)[O-]	none
OC(CNC1Cc2ccccc2C1)c1ccccc1 (centres undefined)	CHT block -5.2 (no result: PHOSPHO1 inh) | CHT inh conf 52% | HEK293 CHT ctr inactive
CSc1ccc(CCNC(=O)CCc2nnc3ccc(N4CCCC4)nn23)cc1	CHT block -5.3 | CHT inh conf inactive | HEK293 CHT ctr inactive
CC(C)=CC[N+]1(C)CCCCC1	none
Cc1ccc(CSCCNC(=O)c2ccccc2)cc1	none
CC(=O)OC1CC2(C)C(=O)CCC2C2CCc3cc(O)ccc3C12 (centres undefined)	CHT block -8.1 | CHT inh conf 28% | HEK293 CHT ctr inactive
CN1CCN(C(=S)c2ccc(-c3cc(Cl)ccc3Cl)o2)CC1	CHT block -9.7 | CHT inh conf inactive | HEK293 CHT ctr inactive
CC(CCc1ccccc1)NC(=O)COC(=O)C1CCC(C(C)(C)C)CC1 (centres undefined)	none
Cc1nnc(SC(C)C(=O)Nc2sc3c(c2C#N)CCCC3)[nH]c1=O (centres undefined)	CHT block -5.2 | CHT inh conf 65% | HEK293 CHT ctr inactive
COc1ccc(Cn2c(=S)[nH]c3ccccc32)cc1	none
O=C1N(Cc2cccc(Cl)c2)C[C@@H]2C[C@@H](c3ccccn3)N3CCC[C@@]123	none
O=C(CN1CCN(Cc2ccccc2)C1=O)NCc1ccc(Cl)cc1	none
CCCCNC(=O)CCn1c(=O)c2ccccc2n(Cc2ccc(F)cc2)c1=O	none
